Bioassay records (PubChem)
Hits are enriched below; roughly 7.4% of the tested compounds scored in any of these assays.
KinaseGlo FLuc = blocks Kinase-Glo luciferase, a counter-screen artifact; Q27757; Potency, µM (highest dose often 38.3 µM), without a hit: at the highest dose activity change, negative = inhibition, usual class: inhibitors; Kinase-Glo luciferase, ATP luminescence, 8 min; 200,000 tested, 0.28% active; further: on the % scale 0 is the no-effect control and ±100 the full control effect; nearly all actives have a fitted effect of over 60% in size
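Recombinant Kinase-Glo luciferase, 10 uM ATP (linear range), luciferin; imidazole pH 7.2 / KCl / MgCl2 / Tween / BSA buffer; 8 min RT; luminescence.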
NPC1 promoter act = NPC1 promoter activation. 320,000 tested, 2.4% active. Potency, µM (doses to about 9.22 µM), without a hit: at the highest dose activation, hits mostly activators. AID 485313. Huh7 NPC1 promoter luciferase reporter, 24 h; further: % of control where 0% means no effect; nearly all actives have a fitted effect of over 60% in size
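Quantitative HTS used a cell-based reporter: Huh7 cells stably bearing the NPC1 promoter upstream of luciferase were treated with compounds for 24 h, and promoter activation was read as luminescence.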
FLuc counter = inhibits or activates purified firefly luciferase, miR-21 counter-screen; P08659; purified FLuc, Km substrates, luminescence inhibition; Potency, µM (highest dose often 57.5 µM), without a hit: top-dose activity change, negative = inhibition, usual class: inhibitors; 360,000 tested, 6.9% active; AID 588342;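 further: plate controls were vehicle for no effect and reference inhibitor for full effect; nearly all actives have a fitted effect of over 55% in size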
Target sequence (P08659 whole entry, looked up): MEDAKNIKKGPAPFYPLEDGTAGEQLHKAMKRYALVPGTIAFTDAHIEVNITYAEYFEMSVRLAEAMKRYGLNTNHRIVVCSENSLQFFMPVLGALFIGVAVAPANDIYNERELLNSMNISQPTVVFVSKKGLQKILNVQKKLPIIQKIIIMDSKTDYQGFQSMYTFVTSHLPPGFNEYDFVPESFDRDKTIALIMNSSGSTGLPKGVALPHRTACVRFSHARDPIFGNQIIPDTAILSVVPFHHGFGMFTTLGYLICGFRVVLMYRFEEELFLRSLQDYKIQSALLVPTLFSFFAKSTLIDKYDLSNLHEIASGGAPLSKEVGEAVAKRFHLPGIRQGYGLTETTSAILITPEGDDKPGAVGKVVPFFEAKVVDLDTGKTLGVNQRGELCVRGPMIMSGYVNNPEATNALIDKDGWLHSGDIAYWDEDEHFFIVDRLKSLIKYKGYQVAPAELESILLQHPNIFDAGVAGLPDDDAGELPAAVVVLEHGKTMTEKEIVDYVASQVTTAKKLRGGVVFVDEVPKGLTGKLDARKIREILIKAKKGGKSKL
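Purified P. pyralis luciferase (10nM final) with 10uM D-luciferin and 10uM ATP (Km levels) in 50mM Tris acetate pH 7.5, 10mM Mg acetate, 0.01% Tween-20, 0.05% BSA; qHTS 6-point titration, ~60 µM downward; luminescence read.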
SMN2 splice enh = increases expression of the SMN2 splice variant; HEK293 SMN2-luciferase splicing reporter, luminescence, 30-36 h; 210,000 tested, 2.8% active; Potency, µM (highest dose often 46.1 µM), for the others: at the highest dose activity change, positive = activation, usual class: activators; further: % of control where 0% means no effect; nearly all actives have a fitted effect of over 55% in size
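HEK293 cells carry an SMN2 minigene-luciferase reporter in which exon 7 inclusion puts luciferase in frame. Cells were seeded at 2000 cells/well, attached for 10-12 hours, then exposed to compounds for 30-36 hours at 37C before ONE-Glo luminescence.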
Rab9 prom act = activates the Rab9 promoter | Huh7 Rab9 promoter-luciferase reporter, luminescence, 24 h | Potency, µM (highest dose often 9.22 µM), without a hit: at the highest dose activation, negative = inhibition, hits mostly activators | 320,000 tested, 2.8% active | AID 485297; further: % of control where 0% means no effect; nearly all actives have a fitted effect of over 60% in size
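Luminescence read-out: Huh7 cells stably expressing Rab9-luciferase, treated 24 h with compound at 37 °C, then lysed with luciferase reagent for 10 min at ambient before reading.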
ELG1 genotox = inducers of genotoxicity in HEK293T ELG1-luciferase cells; HEK293T ELG1-luciferase reporter, luminescence, 16 h; Potency, µM (series often up to 46 µM), for inactives: at the top dose activity change, positive = activation, hits mostly activators; 330,000 tested, 1.3% active; AID 504466; further: % of control where 0% means no effect; nearly all actives have a fitted effect of over 60% in size
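Cells (2,000/well) expressing the ELG1-luciferase fusion are dosed by pin tool and kept 16 hr at 37 °C, 5% CO2. Signal comes from ONE-Glo luciferase reagent after 30 min at room temperature.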
An asterisk follows results filed as active. The call rests on the fitted dose curve; in most records, active means well fitted curve in the direction sought with a large enough effect; inconclusive means small, poorly fitted or top-dose-only effect, or another doubt; inactive means no such curve, though single readings can be large; an effect the other way counts as inactive or inconclusive. Potency means the concentration at half of the fitted maximal effect.

Results for O=C(Nc1ccc(F)cc1F)c1cc2nc3c(c(C(F)(F)F)n2n1)CCCC3 ?
KinaseGlo FLuc: 2%; NPC1 promoter act: 1.1µM*; FLuc counter: 0.6µM*; SMN2 splice enh: 17%; Rab9 prom act: 0.56µM*; ELG1 genotox: inconclusive

How did CN(C(=O)c1ccco1)c1nc(-c2ccc(Cl)cc2)cs1 do in these assays?
NPC1 promoter act: inconclusive; FLuc counter: 6µM*; Rab9 prom act: 3.2µM*; ELG1 genotox: 14%

What do the screens show for `COC(=O)c1ccc(CSc2nccn2C)cc1`?
KinaseGlo FLuc: -2%; NPC1 promoter act: 18%; FLuc counter: inconclusive; SMN2 splice enh: 11µM*; Rab9 prom act: 18%; ELG1 genotox: 13µM*

Results for N#CCn1cnc2sc(-c3ccccc3)cc2c1=O ?
KinaseGlo FLuc: 1%; NPC1 promoter act: 14%; FLuc counter: -16%; SMN2 splice enh: 8%; Rab9 prom act: 27%; ELG1 genotox: 12%

Results for O=c1oc(-c2ccccc2[N+](=O)[O-])nc2ccccc12 ?
KinaseGlo FLuc: 4%; NPC1 promoter act: 0%; FLuc counter: 4%; SMN2 splice enh: 33%; Rab9 prom act: -1%; ELG1 genotox: -4%

Results for Cc1ccc(-n2ncc3ccccc3c2=O)cc1Cl ?
KinaseGlo FLuc: -3%; NPC1 promoter act: 2.5µM*; FLuc counter: 5.4µM*; SMN2 splice enh: 14µM*; Rab9 prom act: 2.8µM*; ELG1 genotox: inconclusive

How did CC(=O)N1CCC2(CC1)CCN(c1ccc(-c3ccccc3)cc1)CC2 do in these assays?
KinaseGlo FLuc: -6%; SMN2 splice enh: -23%

Results for COc1cc(NC(=O)c2ccc3snnc3c2)cc(OC)c1 ?
NPC1 promoter act: inconclusive; FLuc counter: inconclusive; Rab9 prom act: 11%; ELG1 genotox: 13%

How did CC(=O)N1c2ccc(S(=O)(=O)N3CCC(C(=O)NC(C)c4ccccc4)CC3)cc2CC1C (stereo not drawn) do in these assays?
NPC1 promoter act: 2%; FLuc counter: -2%; Rab9 prom act: -3%; ELG1 genotox: 0%

What do the screens show for `O=C(Nc1ccc(N2CCN(c3ccc(F)cc3)CC2)c(C(=O)O)c1)c1ccccc1F`?
FLuc counter: -3%

What do the screens show for `Cc1ccc(NC(=O)c2ccc(CSc3nnnn3C)cc2)cc1`?
KinaseGlo FLuc: -2%; NPC1 promoter act: 2µM*; FLuc counter: 4.8µM*; SMN2 splice enh: 8.9µM*; Rab9 prom act: 1.6µM*; ELG1 genotox: inconclusive

Results for Cn1c(-c2ccc3ccccc3n2)nc2cnccc21 ?
KinaseGlo FLuc: -7%; NPC1 promoter act: 4µM*; FLuc counter: 8.5µM*; SMN2 splice enh: 99%; Rab9 prom act: 2.2µM*; ELG1 genotox: inconclusive

How did COC(=O)c1ccc(OCCOc2ccccc2C)cc1 do in these assays?
NPC1 promoter act: 2%; FLuc counter: inconclusive; Rab9 prom act: 10%; ELG1 genotox: 3%

Results for CCOc1ccc(Cl)cc1CNCCCSc1nnnn1C ?
FLuc counter: -2%

Results for Cc1ccc(Nc2nc(CSc3nnc(-c4ccccc4)n3C)cs2)cc1 ?
KinaseGlo FLuc: -1%; NPC1 promoter act: inconclusive; FLuc counter: 1.2µM*; SMN2 splice enh: inconclusive; Rab9 prom act: inconclusive; ELG1 genotox: inconclusive

What do the screens show for `CCOc1ccc(OCC)c(Nc2cc(C)nc3nc(C)nn23)c1`?
KinaseGlo FLuc: 11%; NPC1 promoter act: -19%; FLuc counter: 7%; SMN2 splice enh: 4%; Rab9 prom act: -23%; ELG1 genotox: 1%

What do the screens show for `Nc1nc(N2CCN(C(=O)c3ccco3)CC2)nc2ccccc12`?
KinaseGlo FLuc: 1%; NPC1 promoter act: 27%; FLuc counter: 19µM*; SMN2 splice enh: 13µM*; Rab9 prom act: inconclusive; ELG1 genotox: 13%

Results for CC(=O)Cc1nsc(NC(=O)c2ccc(-c3ccc(Cl)c(C(F)(F)F)c3)o2)n1 ?
KinaseGlo FLuc: -1%; NPC1 promoter act: 6%; FLuc counter: inconclusive; SMN2 splice enh: -6%; Rab9 prom act: -1%; ELG1 genotox: -1%

What do the screens show for `NC(=S)N/N=C1\CCOc2ccc(F)cc21`?
NPC1 promoter act: -2%; FLuc counter: 0%; Rab9 prom act: -4%; ELG1 genotox: -2%

How did O=C(/C=C/c1ccc(-c2ccccc2)o1)c1ccccc1 do in these assays?
KinaseGlo FLuc: -18%; NPC1 promoter act: inconclusive; FLuc counter: 6.7µM*; Rab9 prom act: 26%; ELG1 genotox: inconclusive

What do the screens show for `CCOc1ccc(C(=O)NCCc2csc(-c3cccnc3)n2)cc1`?
FLuc counter: 21µM*

How did O=C1NC(c2ccc(Br)cc2)=N/C1=C/c1ccco1 do in these assays?
KinaseGlo FLuc: 0%; NPC1 promoter act: 3.5µM*; FLuc counter: 0.6µM*; SMN2 splice enh: 7.1µM*; Rab9 prom act: 2.5µM*; ELG1 genotox: inconclusive

What do the screens show for `CC(=O)Nc1ccc(NC(=O)COC(=O)c2c3c(nc4ccccc24)CCN(Cc2ccccc2)C3)cc1`?
NPC1 promoter act: 7%; FLuc counter: 8.5µM*; Rab9 prom act: 6%; ELG1 genotox: -3%

How did CC1CCCCC1NS(=O)(=O)CCNC(=O)c1ccc2c(c1)OCO2 (stereo not drawn) do in these assays?
NPC1 promoter act: -3%; FLuc counter: 2%; Rab9 prom act: 0%; ELG1 genotox: 6%

What do the screens show for `O=C(CCCn1cncn1)N1CCCC(Nc2ccc(F)cc2)C1` (stereo not drawn)?
NPC1 promoter act: 1%; FLuc counter: 0%; Rab9 prom act: -7%; ELG1 genotox: 5%

How did CC(C)COc1ncnc2c1sc1nc3c(cc12)COC(C)(C)C3 do in these assays?
NPC1 promoter act: 4µM*; FLuc counter: 24µM*; Rab9 prom act: 3.2µM*; ELG1 genotox: inconclusive

How did COc1ccc(-c2csc(=Nc3ccccc3)n2CCO)cc1 do in these assays?
KinaseGlo FLuc: 3%; NPC1 promoter act: 21%; FLuc counter: 17µM*; SMN2 splice enh: -71%; Rab9 prom act: -5%; ELG1 genotox: inconclusive

How did CCOc1cc(-c2sc(Nc3ccccc3)n[n+]2C)ccc1OC do in these assays?
NPC1 promoter act: -9%; FLuc counter: -2%; Rab9 prom act: 1%; ELG1 genotox: 5%

What do the screens show for `CC(C)C(=O)N1CCN(c2ccc(NC(=O)c3cccs3)cc2Cl)CC1`?
KinaseGlo FLuc: 4%; NPC1 promoter act: 9%; FLuc counter: inconclusive; Rab9 prom act: 7%; ELG1 genotox: -9%

How did NC(=O)c1c(NC(=O)c2cccnc2Cl)sc2c1CCCC2 do in these assays?
KinaseGlo FLuc: -4%; NPC1 promoter act: -2%; FLuc counter: 19µM*; SMN2 splice enh: 3%; Rab9 prom act: 0%; ELG1 genotox: 8%
